From PubChem BioAssay AID651705 (Broad Institute, 2012)
The whole screen tested about 1,200 compounds, of which about 620 (52%) were called active. The set was probably picked from earlier hits. The list is a sample of the results. Values without a mark were called inactive.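 Rule for the calls: active = every separate test run was called active for a drop in luminescence, with AC50 within twice the top valid dose (actives reach about 71 µM in these data); inconclusive = the separate test runs disagree in their calls; inactive = all runs inactive, including signal change in the wrong direction.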

assay: AlphaScreen signal interference compounds, dose response, artefact control for ARNT-TACC3 interaction inhibitor project, biochemical, luminescence, cherry-pick (AID 651705); settings: His-ARNT PASB-GST AlphaScreen artifact counter-screen; series mostly up to 68 µM; activity change, negative = signal decrease: at the top concentration;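 for activity change, negative = signal decrease: 0% = neutral control wells with protein and -100% = buffer without protein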

SMILES | AC50 | activity change, negative = signal decrease
CN(c1ccc(C(=O)N2CCc3ccccc3C2)cc1)S(C)(=O)=O | – | -2.85%
CCN(/N=C/c1ccccc1)c1cc(=O)n(C)c(=O)[nH]1 | – | 1.26%
Cc1c(CC(=O)NCC(=O)NCC(=O)O)c(=O)oc2cc3oc4c(c3cc12)CCCC4 | – | -7.24%
Cn1c(=NC(=O)c2cnccn2)sc2ccccc21 | – | -2.58%
O=C(NCCCn1ccnc1)c1cc(-c2ccccc2)on1 | – | -4.56% [at 38 µM]
COc1ccc2ccccc2c1CNCc1ccccn1 | – | -24.4%
CCn1cc(/C=C2/SC(=S)NC2=O)c(C)n1 | – | -7.76%
Cc1c(CC(=O)NCCCCCC(=O)O)c(=O)oc2cc3occ(-c4ccccc4)c3cc12 | – | -32.8%
Oc1ccc(Br)cc1/C=N/Nc1ccccn1 | 56.5 µM (active) | –
CCOC(=O)N1CCN(C(c2cccnc2)c2ccc3cccnc3c2O)CC1 (stereo unspecified) | 18 µM (active) | –
Cc1ccccc1CSc1nnc(-c2ccccn2)n1N | – | -19.5%
CCOC(=O)c1ccc(Nc2cc3ccccc3c(=O)[nH]2)cc1 | – | -19.3%
CCN(C(=O)Cc1nc(N)n[nH]1)C1(C(=O)Nc2ccccc2)CCCCC1 | – | -14.5%
COCCNC(=O)Cn1cc(C(=O)c2cccs2)c2ccccc21 | – | -2.7%
CCN(CC)CCOc1ccc2c(c1)C(=NNC(=O)c1ccccn1)c1cc(OCCN(CC)CC)ccc1-2 | 69.6 µM (active) | –
Oc1cccc(/C=N/Nc2ccc(Cl)nn2)c1O | 10.2 µM (active) | –
O=C(CN1C(=O)COc2ccccc21)Nc1ccc(F)cc1 | 13.5 µM (active) | –
CCN(CC)c1ccc(/C=N/NC(=O)c2cnccn2)c(O)c1 | – | -14.3%
C[C@@H]1CN([C@@H](C)CO)C(=O)c2cc(NS(=O)(=O)c3cccs3)ccc2O[C@H]1CN(C)CC1CCCCC1 | – | -5.29% [at 38 µM]
O=C(COc1ccccc1F)Nc1nc(-c2ccccn2)cs1 | 54.1 µM (active) | –
O=S(=O)(N[C@@H]1CC[C@@H](CCn2cc(-c3ccccn3)nn2)O[C@@H]1CO)c1cccc(Cl)c1 | 41.9 µM (active) | –
COc1ccccc1Nc1nc(N)nc(CN(C)C2CCCCC2)n1 | – | -22.6%
Cn1c(-c2ccccc2)cnc1NC(=O)c1cc(-c2ccccc2)on1 | 40.5 µM (active) | –

SMILES | AC50 | activity change, negative = signal decrease
O=C(CN1C(=O)C2C3C=CC(C3)C2C1=O)Nc1nc(-c2ccccn2)cs1 (stereo unspecified) | 47.6 µM (active) | –
Cc1ccc(NC(=O)c2cc(-c3ccccc3)on2)cn1 | – | 2.04% [at 38 µM]
Cc1ccc(S(=O)(=O)n2oc(=O)c(C3CCCCC3)c2N)cc1 | 42.3 µM (active) | –
O=S(=O)(c1ccccc1)N1C[C@@H]2[C@H](c3ccccc31)[C@H](CO)N2Cc1ccccn1 | 65.5 µM (active) | –
Oc1c(CN2CCN(c3ccc(F)cc3)CC2)cc(Cl)c2cccnc12 | 10.2 µM (active) | –
c1ccc(-c2cn3c(n2)CCc2ccc4cccnc4c2-3)cc1 | – | -27.6%
O=C1c2cccc3cccc(c23)C(=O)N1CCCCCc1n[nH]c(=S)o1 | – | -29.9%
Cc1c(NC(=O)CSc2cccc3cccnc23)c(=O)n(-c2ccccc2)n1C | 32.1 µM (active) | –
c1ccc(-c2nnc(-c3ccccn3)nc2Nc2nc3ccccc3s2)cc1 | 1.9 µM (active) | –
CCN1CCN(C(c2cccnc2)c2cc(Cl)c3cccnc3c2O)CC1 (stereo unspecified) | 23.8 µM (active) | –
O=C(CSc1ccc(-c2ccccn2)nn1)Nc1ccccc1 | 10.4 µM (active) | –
O=C(Nc1cnc2ccccc2c1)c1cc(-c2ccccc2)on1 | – | -4.59% [at 38 µM]
C[C@@H]1CN([C@H](C)CO)C(=O)Cc2cc(NC(=O)Nc3cccc4ccccc34)ccc2O[C@@H]1CN(C)Cc1ccc(C(=O)O)cc1 | – | -5.56% [at 38 µM]
C/C(=N\NC(=O)Cc1ccc(Cl)cc1)c1ccccn1 | 59.3 µM (active) | –
CCOc1cc(N2CCOCC2)c(OCC)cc1NC(=O)COc1cccc2cccnc12 | 36.5 µM (active) | –
COc1ccc(Cc2nnc(N/N=C/c3ccccc3O)[nH]c2=O)cc1OC | 6.44 µM (active) | –
COc1cc(C2C(C#N)=C(N)Oc3n[nH]c(-c4ccccn4)c32)cc(OC)c1OC (stereo unspecified) | – | -7.09%
COC(=O)CC1=NN(c2nc(C)cc(C)n2)C(=O)C1 | – | 2.68%
CC(=O)/C(=N\Nc1ccc(Cl)cc1Cl)Sc1cccc2cccnc12 | 7.85 µM (active) | –
O=C(N[C@@H]1CC[C@H](CCn2cc(-c3ccccn3)nn2)O[C@@H]1CO)c1ccccc1 | 37.6 µM (active) | –
CC(C(=O)Nc1ccc(O)c(C(=O)O)c1)N1C(=O)/C(=C/c2cccs2)SC1=S (stereo unspecified) | – | -21.1%
CC(NC(=O)c1ccco1)C(=O)Nc1nc(-c2ccccn2)cs1 (stereo unspecified) | 31.7 µM (active) | –
CC[C@]1(O)CC2CN(CCc3c([nH]c4ccccc34)[C@@](C(=O)OC)(c3cc4c(cc3OC)N(C=O)[C@H]3[C@@](O)(C(=O)OC)[C@H](OC(C)=O)[C@]5(CC)C=CCN6CC[C@]43[C@@H]65)C2)C1 (stereo partly specified) | – | -11%
